Drawing on PubChem BioAssay (Tox21), this text covers outcome, Potency and max activation for ten compounds.

Unmarked numbers belong to inactive results. Inconclusive results are not listed. The source made the active and inactive calls. Unless noted, the call rests on the fitted dose curve; in most records, active means well fitted curve in the direction sought with a large enough effect in the repeat runs; inconclusive means weak or mixed curves; inactive means no such curve, though single readings can be large; an effect the other way counts as inactive or inconclusive.

Experiment [1] deals with Thyrotropin-releasing hormone receptor (Homo sapiens) (UniProt P34981). Briefly: qHTS assay to identify small molecule agonists of the thyrotropin-releasing hormone receptor (TRHR) signaling pathway (AID 1346891; calls by dose curve; further: series mostly up to about 58 µM). In outline: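 HEK293 cells expressing TRHR plated 18 h at 37 C/5% CO2, calcium dye-loaded 2 h at 37 C, then compound added (agonist mode); kinetic calcium fluorescence read 3 min at 1 s intervals; 15 concentrations in triplicate.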
Sequence of Thyrotropin-releasing hormone receptor (Homo sapiens) (P34981 whole entry, looked up): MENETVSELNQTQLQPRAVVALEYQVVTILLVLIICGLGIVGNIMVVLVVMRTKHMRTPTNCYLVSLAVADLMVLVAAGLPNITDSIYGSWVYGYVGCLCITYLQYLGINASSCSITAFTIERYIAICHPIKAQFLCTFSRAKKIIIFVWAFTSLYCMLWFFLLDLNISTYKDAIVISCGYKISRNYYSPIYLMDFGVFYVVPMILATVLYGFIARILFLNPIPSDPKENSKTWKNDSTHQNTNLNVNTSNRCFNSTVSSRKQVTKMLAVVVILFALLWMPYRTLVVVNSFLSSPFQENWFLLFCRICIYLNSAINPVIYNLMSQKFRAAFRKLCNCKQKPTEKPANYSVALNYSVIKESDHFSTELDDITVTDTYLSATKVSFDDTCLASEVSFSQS

Experiment [2] can be described thus: Human pregnane X receptor (PXR) small molecule agonists, qHTS cell viability counter screen (AID 1346977). Further: nearly all actives have a fitted effect of over 50% in size. In outline:
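PXR-Luc HepG2 cells (2,000/well, 5% charcoal-stripped FBS) preincubated 5 hr, then exposed to compounds 24 hr at 37 C. Viability read in the same wells by CellTiter-Fluor fluorescence, reagent added at 23 hr, 1 hr incubation.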
(Quantitative high-throughput screening tests each substance at several concentrations.)

The nature of experiment [3]: Caspase-3/7 induction in HepG2 cells by small molecules, qHTS assay (AID 1346978). Further: nearly all actives have a fitted effect of over 15% in size. Put shortly: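 Caspase-3/7 induction was measured by Caspase-Glo 3/7 luminescence (30 min, room temperature) after a 17 hr compound exposure of wild-type HepG2 cells seeded at 2,000 per well and pre-incubated 5 hr.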
Experiment [4] is described as follows: Caspase-3/7 induction in CHO-K1 cells by small molecules, qHTS cell viability counter screen (AID 1346979). Further: nearly all actives have a fitted effect of over 35% in size. Put shortly: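 Wild-type CHO-K1 cells (1,500/well) treated with compound after 5 h plating; after 16 h at 37C, viability read as CellTiter-Fluor fluorescence following 1 h reagent incubation, in the same wells as the caspase read.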
For experiment [5], the target named is Nuclear receptor subfamily 1 group I member 2 (Homo sapiens) (UniProt O75469). Briefly: Human pregnane X receptor (PXR) small molecule agonists, qHTS assay (AID 1346982). Further: nearly all actives have a fitted effect of over 35% in size. Further: potency means the concentration at half of the fitted maximal effect. Put shortly:
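Luminescence (ONE-Glo, 30 min RT) after 24 hr compound exposure of PXR-Luc HepG2 cells; cells rested 5 hr post-plating in 5% charcoal-stripped FBS medium.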

In experiment [6] the target is Cytochrome P450 2D6 (Homo sapiens) (UniProt P10635). Briefly: Cytochrome P450 Family 2 Subfamily D Member 6 (CYP2D6) small molecule antagonists: luciferase reporter qHTS assay (AID 1671196). Further: nearly all actives have a fitted effect of over 50% in size. Further: potency means the concentration at half of the fitted maximal effect. In outline:
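Inhibition of CYP2D6 was gauged by loss of luminescence, since light produced tracks the luciferin generated from a proluciferin substrate. A 10 min room-temperature preincubation preceded 1 h NADPH-supported turnover.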
For orientation: Reporter assays use an easily measured gene product as a stand-in for the process of interest.

The target in experiment [7] is Cytochrome P450 2C19 (Homo sapiens) (UniProt P33261). Briefly: Cytochrome P450 Family 2 Subfamily C Member 19 (CYP2C19) small molecule antagonists: luciferase reporter qHTS assay (AID 1671197). Further: nearly all actives have a fitted effect of over 65% in size. Further: potency means the concentration at half of the fitted maximal effect. Put shortly: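 Inhibition of CYP2C19 was scored from loss of luminescence in a P450-Glo proluciferin substrate assay, NADPH-started and run 1 h at 37C, with ketoconazole as positive control.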
Sequence of Cytochrome P450 2C19 (Homo sapiens) (P33261 whole entry, looked up): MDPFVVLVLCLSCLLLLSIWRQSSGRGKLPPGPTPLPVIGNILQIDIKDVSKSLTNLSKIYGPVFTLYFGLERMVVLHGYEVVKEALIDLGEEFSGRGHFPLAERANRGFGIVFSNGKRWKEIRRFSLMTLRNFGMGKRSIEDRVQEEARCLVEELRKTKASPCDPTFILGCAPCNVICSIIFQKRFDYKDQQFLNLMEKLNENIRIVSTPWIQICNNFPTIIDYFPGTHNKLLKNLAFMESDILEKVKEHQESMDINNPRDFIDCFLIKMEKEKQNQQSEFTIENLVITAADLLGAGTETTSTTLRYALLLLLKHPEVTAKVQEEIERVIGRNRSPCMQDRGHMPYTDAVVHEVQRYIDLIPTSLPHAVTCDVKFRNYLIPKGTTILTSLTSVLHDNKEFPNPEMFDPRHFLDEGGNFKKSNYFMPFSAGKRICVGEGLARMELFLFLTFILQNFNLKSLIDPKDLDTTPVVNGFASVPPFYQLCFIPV

The target of experiment [8] is Voltage-gated inwardly rectifying potassium channel KCNH2 (Homo sapiens) (UniProt Q12809). Briefly: Human Ether-a-go-go-Related Gene (hERG) channel small molecule antagonists: fluorescence cell-based qHTS assay (AID 1671200).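 Further: hERG-expressing U2OS cells given a thallium stimulus after FluxOR II dye loading; series mostly up to about 77 µM; nearly all actives have a fitted effect of over 50% in size.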 In outline: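 hERG-U2OS cells plated overnight at 37 C, loaded with FluxOR II dye 1 h at RT in dark; after 10 min, thallium stimulus added. Fluorescence (480/540 nm) read kinetically for 2 min at 1 s intervals.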
Sequence of Voltage-gated inwardly rectifying potassium channel KCNH2 (Homo sapiens) (Q12809 whole entry, looked up): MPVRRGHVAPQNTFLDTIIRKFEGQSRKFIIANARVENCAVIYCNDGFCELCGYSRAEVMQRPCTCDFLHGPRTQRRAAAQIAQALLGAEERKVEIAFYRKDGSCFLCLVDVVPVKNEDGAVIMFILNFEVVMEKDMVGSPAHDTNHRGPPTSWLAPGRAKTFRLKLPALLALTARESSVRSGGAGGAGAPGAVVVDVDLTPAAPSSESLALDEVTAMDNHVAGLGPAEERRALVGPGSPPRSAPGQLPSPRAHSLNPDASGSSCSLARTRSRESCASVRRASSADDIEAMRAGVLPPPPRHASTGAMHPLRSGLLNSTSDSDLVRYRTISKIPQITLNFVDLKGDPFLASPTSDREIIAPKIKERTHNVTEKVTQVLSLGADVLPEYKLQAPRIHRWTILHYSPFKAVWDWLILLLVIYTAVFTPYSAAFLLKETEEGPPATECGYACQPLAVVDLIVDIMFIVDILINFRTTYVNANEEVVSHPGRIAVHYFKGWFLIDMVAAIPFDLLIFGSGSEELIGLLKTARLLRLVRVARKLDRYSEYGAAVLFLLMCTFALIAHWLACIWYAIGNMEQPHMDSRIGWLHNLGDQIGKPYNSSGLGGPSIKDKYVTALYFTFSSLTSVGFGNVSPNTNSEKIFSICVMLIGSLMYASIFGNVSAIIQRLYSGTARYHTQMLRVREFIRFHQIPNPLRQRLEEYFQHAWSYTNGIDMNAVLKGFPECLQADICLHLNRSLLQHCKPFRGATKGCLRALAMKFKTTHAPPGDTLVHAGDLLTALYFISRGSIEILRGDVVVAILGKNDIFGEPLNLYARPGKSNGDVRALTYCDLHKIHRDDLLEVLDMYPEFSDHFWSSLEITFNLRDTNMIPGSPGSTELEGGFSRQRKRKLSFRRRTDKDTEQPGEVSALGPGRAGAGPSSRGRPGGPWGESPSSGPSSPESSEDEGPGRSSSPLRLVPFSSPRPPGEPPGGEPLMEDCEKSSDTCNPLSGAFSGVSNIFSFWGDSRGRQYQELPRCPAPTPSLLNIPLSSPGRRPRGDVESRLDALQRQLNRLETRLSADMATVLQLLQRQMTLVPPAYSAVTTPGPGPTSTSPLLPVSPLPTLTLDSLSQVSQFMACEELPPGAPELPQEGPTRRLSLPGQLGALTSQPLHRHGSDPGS

The target in experiment [9] is Cytochrome P450 3A4 (Homo sapiens) (UniProt P08684). Briefly: Cytochrome P450 Family 3 Subfamily A Member 4 (CYP3A4) small molecule antagonists: luciferase reporter qHTS assay (AID 1671201). Further: series mostly up to about 120 µM; nearly all actives have a fitted effect of over 50% in size. Put shortly:
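P450-Glo CYP3A4 luminescent assay: compounds preincubated 10 min at room temperature with enzyme and proluciferin substrate, NADPH regeneration added, 1 h room-temperature reaction, stopped with luciferin detection reagent; luminescence read after 20 min. Ketoconazole positive control.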

Experiment [10] deals with Cytochrome P450 2C9 (Homo sapiens) (UniProt P11712). Briefly: Cytochrome P450 Family 2 Subfamily C Member 9 (CYP2C9) small molecule antagonists: luciferase reporter qHTS assay (AID 1671198). Put shortly: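 Enzyme-substrate mix preincubated with compound 10 min at room temperature; reaction started with NADPH regeneration solution, 1 h 37C. Luminescent luciferin product read after 20 min detection reagent.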
Sequence of Cytochrome P450 2C9 (Homo sapiens) (P11712 whole entry, looked up): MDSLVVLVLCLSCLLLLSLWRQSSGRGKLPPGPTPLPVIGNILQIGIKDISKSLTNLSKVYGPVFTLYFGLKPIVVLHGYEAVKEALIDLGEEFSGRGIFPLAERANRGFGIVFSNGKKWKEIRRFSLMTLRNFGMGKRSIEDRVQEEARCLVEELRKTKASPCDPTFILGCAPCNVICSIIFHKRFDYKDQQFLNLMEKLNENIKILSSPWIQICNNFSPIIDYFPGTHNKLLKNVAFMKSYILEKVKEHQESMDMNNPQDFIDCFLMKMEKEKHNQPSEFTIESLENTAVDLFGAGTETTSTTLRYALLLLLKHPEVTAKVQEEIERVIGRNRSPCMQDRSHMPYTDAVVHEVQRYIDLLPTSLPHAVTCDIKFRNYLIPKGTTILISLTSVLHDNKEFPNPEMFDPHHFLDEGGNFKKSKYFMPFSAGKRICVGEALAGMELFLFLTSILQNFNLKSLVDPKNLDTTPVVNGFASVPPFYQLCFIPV

Experiment [11] is described as follows: Caspase-3/7 induction in CHO-K1 cells by small molecules, qHTS assay (AID 1346980). Further: nearly all actives have a fitted effect of over 15% in size. In outline:
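Luminescent Caspase-Glo 3/7 read (30min, room temperature) quantified apoptosis induction. Cells were wild-type CHO-K1, treated with compound for 17hr at 37 C and 5% CO2.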

Experiment [12] can be described thus: Caspase-3/7 induction in HepG2 cells by small molecules, qHTS cell viability counter screen (AID 1346981). Further: series mostly up to about 92 µM; nearly all actives have a fitted effect of over 30% in size. Put shortly:
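Counter screen for cytotoxicity: HepG2 exposed 16 hr to compounds, then CellTiter-Fluor viability signal (fluorescence, 1 hr reagent incubation).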

Experiment [13] concerns the target Nuclear receptor subfamily 1 group I member 2 (Rattus norvegicus) (UniProt Q9R1A7). Briefly: Rat pregnane X receptor (rPXR) activation by small molecules, qHTS assay (AID 1346983). Further: nearly all actives have a fitted effect of over 20% in size. To be noted: rPXR luciferase reporter cells, One-Glo luminescence, 24 h; max activation: hits give high values. In outline:
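Luminescent readout (One-Glo luciferase, 30 min room temperature) followed 24 hr compound treatment at 37 C of rPXR cells plated 2,000 per well and preincubated 5hr; qHTS format with compounds delivered in DMSO.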

The target of experiment [14] is Nuclear receptor subfamily 1 group I member 2 (Homo sapiens) (UniProt O75469). Briefly: CYP3A4 induction through human pregnane X receptor (PXR) by small molecules, qHTS assay (AID 1346984). Further: nearly all actives have a fitted effect of over 40% in size. In outline:
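DPX-2 reporter cells; 24h cpd, 37C; Luciferin-IPA 3uM final x3h; One-Glo 30 min RT; lumi read.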

For experiment [15] the target is unchanged. Briefly: Human pregnane X receptor (PXR) activation by small molecules, qHTS assay (AID 1346985). Further: nearly all actives have a fitted effect of over 40% in size. In outline: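 DPX-2 cells (HepG2 co-transfected with a PXR response element and a CYP3A4-promoter luciferase construct) were seeded at 2,000 per well, rested 5 hr at 37C, then exposed to DMSO-dissolved compounds for 24 hr. Activation was read as luciferase luminescence.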

Experiment [16] has as its target Cytochrome P450 1A2 (Homo sapiens) (UniProt P05177). Briefly: Cytochrome P450 Family 1 Subfamily A Member 2 (CYP1A2) small molecule antagonists: luciferase reporter qHTS assay (AID 1671199). In outline: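 Signal from luciferin formed by CYP1A2 from a proluciferin substrate is read as luminescence, expressed in relative luminescence units. Compounds sit with enzyme 10 min, NADPH-driven reaction runs 1 h, all at room temperature.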
On the % scale 0 is the no-effect control and ±100 the full control effect.

Sequence of Cytochrome P450 2D6 (Homo sapiens) (P10635 whole entry, looked up): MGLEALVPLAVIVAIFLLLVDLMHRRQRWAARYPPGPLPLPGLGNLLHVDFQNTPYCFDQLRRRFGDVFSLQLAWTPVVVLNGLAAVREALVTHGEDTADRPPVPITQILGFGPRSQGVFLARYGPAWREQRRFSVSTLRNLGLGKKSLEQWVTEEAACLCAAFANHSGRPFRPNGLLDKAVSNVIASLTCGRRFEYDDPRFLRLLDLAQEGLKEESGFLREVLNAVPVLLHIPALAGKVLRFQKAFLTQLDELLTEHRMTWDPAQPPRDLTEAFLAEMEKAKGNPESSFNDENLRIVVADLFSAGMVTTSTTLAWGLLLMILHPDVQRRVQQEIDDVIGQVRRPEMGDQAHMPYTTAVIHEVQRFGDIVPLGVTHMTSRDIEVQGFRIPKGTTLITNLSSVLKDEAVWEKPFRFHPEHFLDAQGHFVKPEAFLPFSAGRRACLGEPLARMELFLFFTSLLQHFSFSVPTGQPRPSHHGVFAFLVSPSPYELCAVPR
Sequence of Cytochrome P450 3A4 (Homo sapiens) (P08684 whole entry, looked up): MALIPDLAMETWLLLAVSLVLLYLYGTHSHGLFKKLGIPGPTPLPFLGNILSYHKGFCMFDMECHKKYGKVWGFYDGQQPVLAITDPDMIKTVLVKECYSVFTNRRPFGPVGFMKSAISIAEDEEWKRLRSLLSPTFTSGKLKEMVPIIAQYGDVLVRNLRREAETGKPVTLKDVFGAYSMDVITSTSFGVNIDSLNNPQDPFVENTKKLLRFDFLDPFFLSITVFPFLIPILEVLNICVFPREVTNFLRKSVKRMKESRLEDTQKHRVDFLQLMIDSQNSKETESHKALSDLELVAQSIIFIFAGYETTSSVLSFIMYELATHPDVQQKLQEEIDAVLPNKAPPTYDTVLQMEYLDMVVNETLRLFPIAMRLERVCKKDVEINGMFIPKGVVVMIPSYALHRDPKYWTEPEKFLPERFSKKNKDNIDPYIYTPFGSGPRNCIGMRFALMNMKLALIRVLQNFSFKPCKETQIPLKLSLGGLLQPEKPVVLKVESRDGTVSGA
Sequence of Cytochrome P450 1A2 (Homo sapiens) (P05177 whole entry, looked up): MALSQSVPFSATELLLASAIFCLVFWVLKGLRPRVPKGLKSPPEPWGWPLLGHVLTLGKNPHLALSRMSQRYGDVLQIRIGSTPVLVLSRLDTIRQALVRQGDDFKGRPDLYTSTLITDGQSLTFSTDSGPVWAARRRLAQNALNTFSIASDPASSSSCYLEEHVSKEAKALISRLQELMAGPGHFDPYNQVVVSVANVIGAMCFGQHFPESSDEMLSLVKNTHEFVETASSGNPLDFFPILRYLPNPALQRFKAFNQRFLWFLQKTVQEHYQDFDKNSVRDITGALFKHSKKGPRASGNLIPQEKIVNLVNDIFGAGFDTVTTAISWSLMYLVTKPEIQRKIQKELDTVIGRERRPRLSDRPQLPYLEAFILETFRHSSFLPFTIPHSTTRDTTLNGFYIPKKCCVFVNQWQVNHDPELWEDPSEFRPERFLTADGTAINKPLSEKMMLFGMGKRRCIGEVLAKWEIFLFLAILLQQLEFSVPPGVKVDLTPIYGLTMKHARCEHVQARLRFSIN
Sequence of Nuclear receptor subfamily 1 group I member 2 (Homo sapiens) (O75469 whole entry, looked up): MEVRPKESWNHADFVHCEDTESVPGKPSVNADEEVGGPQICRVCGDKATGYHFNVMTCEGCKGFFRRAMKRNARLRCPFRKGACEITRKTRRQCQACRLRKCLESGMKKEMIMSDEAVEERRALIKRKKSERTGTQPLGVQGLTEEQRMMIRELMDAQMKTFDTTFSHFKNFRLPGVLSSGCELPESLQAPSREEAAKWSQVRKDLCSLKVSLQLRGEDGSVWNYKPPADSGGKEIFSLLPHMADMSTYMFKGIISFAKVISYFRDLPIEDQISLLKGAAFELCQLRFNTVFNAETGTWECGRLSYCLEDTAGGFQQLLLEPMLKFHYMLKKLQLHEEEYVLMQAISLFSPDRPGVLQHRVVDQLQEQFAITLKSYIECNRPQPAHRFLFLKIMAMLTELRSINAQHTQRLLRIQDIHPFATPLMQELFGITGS
Sequence of Nuclear receptor subfamily 1 group I member 2 (Rattus norvegicus) (Q9R1A7 whole entry, looked up): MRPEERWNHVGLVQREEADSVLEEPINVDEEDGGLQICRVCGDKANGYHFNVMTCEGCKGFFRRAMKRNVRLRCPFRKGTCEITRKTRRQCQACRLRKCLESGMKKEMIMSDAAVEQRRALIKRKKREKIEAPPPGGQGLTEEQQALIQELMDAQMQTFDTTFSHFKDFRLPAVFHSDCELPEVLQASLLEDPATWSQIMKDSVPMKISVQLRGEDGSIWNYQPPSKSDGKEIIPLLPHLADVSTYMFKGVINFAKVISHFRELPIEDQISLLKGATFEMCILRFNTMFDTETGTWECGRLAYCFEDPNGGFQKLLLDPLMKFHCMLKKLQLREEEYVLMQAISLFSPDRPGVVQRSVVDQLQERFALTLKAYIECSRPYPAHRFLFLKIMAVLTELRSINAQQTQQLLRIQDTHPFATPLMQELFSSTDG

On to `Cc1ccc(Nc2ccc(O)c3c2C(=O)c2ccccc2C3=O)cc1`, for which the outcome in experiment [1] and in experiment [3] was inactive. The Potency entry in [2], in experiment [4], in [5], in [6], in experiment [7] and in experiment [8] was “inactive” throughout. For the same compound, the Potency entry in experiment [9] is “inactive”.

`CC(C)(C)N(CCO)CCO`: the compound was classed as inactive in experiment [1] and in [3]. For the same compound, the Potency entry in experiment [2], in experiment [4], in [6], in [7], in [10] and in experiment [8] was “inactive” throughout. Besides, in [9], the Potency result is “inactive”. In addition, in experiment [5], the Potency is 63.1 µM (active).

Turning to `Nc1nc(F)nc2c1ncn2[C@@H]1O[C@H](CO)[C@@H](O)[C@@H]1O`, the Potency result in experiment [2], in experiment [4], in [5], in [14], in experiment [15] and in experiment [10] was “inactive” each time. Further, the Potency entry in experiment [8] and in experiment [9] was “inactive” throughout. In addition, the call in [3], in experiment [11] and in experiment [12] was inactive. Moreover, the max activation in [13] was -2.35%. Besides, the Potency in experiment [6] was 34.7 µM (active).

As for `NCCN1CCNC1=O`, the Potency result in experiment [2], in experiment [4], in [5], in experiment [6], in [7] and in [10] was “inactive” throughout. Further, the Potency result in experiment [16], in experiment [8] and in [9] was “inactive” throughout. In addition, the compound was called inactive in [3], in [11] and in experiment [12].

On to `CCc1cc(S(=O)(=O)O)c2cc(C(C)C)cccc1-2`, for which the outcome in [1] and in [3] was inactive. For the same compound, the Potency result in [2], in experiment [4], in experiment [5], in experiment [6], in [16] and in [8] was “inactive” in each case. For the same compound, the Potency result in experiment [9] was “inactive”.

Turning to `CNC(=O)c1c(I)c(NC(=O)CCCCC(=O)Nc2c(I)c(C(=O)O)c(I)c(C(=O)NC)c2I)c(I)c(C(=O)O)c1I`, the Potency entry in experiment [2], in experiment [4], in experiment [5], in [6], in experiment [7] and in [10] was “inactive” in each case. Also, the Potency result in [16], in experiment [8] and in [9] was “inactive” in each case. Also, the compound was classed as inactive in [3], in [11] and in experiment [12].

Take `CCCC=O`: the Potency entry in [2], in experiment [4], in [5], in experiment [6], in [7] and in experiment [10] was “inactive” in each case. For the same compound, the Potency result in [16], in experiment [8] and in [9] was “inactive” throughout. Also, the outcome in experiment [3], in [11] and in experiment [12] was inactive.

For the compound `NC(=O)c1ncn([C@@H]2O[C@H](CO)[C@@H](O)[C@H]2O)c1O`, the Potency result in experiment [2], in experiment [4], in experiment [5], in experiment [14], in experiment [15] and in [7] was “inactive” throughout. For the same compound, the Potency result in [10], in experiment [16], in [8] and in [9] was “inactive” throughout. Besides, the call in experiment [3], in [11] and in experiment [12] was inactive. For the same compound, in experiment [13], the max activation was -0.429%.

In the case of `CO[Si](CCCNCCC[Si](OC)(OC)OC)(OC)OC`, the Potency result in experiment [2], in experiment [4], in [5], in experiment [6], in experiment [7] and in experiment [10] was “inactive” throughout. Also, the Potency result in [16], in experiment [8] and in [9] was “inactive” each time. The call in experiment [3], in experiment [11] and in [12] was inactive.

As for `Cc1ccccc1Br`, the result in [1] and in [3] was inactive. The Potency entry in [2], in [4], in [5], in experiment [8] and in experiment [9] was “inactive” in each case. Also, in experiment [7], the Potency is 79.1 µM (active).
